# Screens: PubChem, National Center for Advancing Translational Sciences (NCATS)
# This is a sample that favours compounds with a hit; in the whole collection about 3.5% have one here.
# Tau FP inhib = qHTS for Inhibitors of Tau Fibril Formation, Fluorescence Polarization | K18 P301L tau heparin fibrillization, Alexa594 FP, 6 h | Potency, µM (top dose mostly 57.7 µM), without a hit: at the highest dose activity, negative = inhibition, hits mostly inhibitors | 280,000 compounds, 0.39% hits | AID 1468, 2008; further: nearly all actives have a fitted effect of over 55% in size
# Target sequence (P10636 561-689 P618L limits assumed): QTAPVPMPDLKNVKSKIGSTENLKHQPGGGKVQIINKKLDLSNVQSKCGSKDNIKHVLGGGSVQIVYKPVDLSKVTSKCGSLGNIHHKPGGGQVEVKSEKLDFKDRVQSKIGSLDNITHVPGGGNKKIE
#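 Compound effects on tau fibrillization are measured by Alexa 594 fluorescence polarization (ex 555, em 632 nm). K18 P301L tau is used at 15 uM with 0.24 uM labeled tracer, and 20 uM heparin induces aggregation over 6 hr at 37 C.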
# TRb-SRC2 inh = qHTS for Inhibitors of the Interaction of Thyroid Hormone Receptor and Steroid Receptor Coregulator 2; Thyroid hormone receptor beta (Homo sapiens), P10828; AID 1469, 2008; Potency, µM (titrated, usually from 106 µM), for inactives: at the highest dose activity change, negative = inhibition, usual class: inhibitors; TRbeta-SRC2 peptide binding, fluorescence polarization; receptor liganded with 1 µM T3; 280,000 compounds, 0.065% hits;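 further: plate controls were bound peptide for no effect and peptide without receptor for full effect; nearly all actives have a fitted effect of over 50% in size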
# Target sequence (P10828 whole entry, looked up): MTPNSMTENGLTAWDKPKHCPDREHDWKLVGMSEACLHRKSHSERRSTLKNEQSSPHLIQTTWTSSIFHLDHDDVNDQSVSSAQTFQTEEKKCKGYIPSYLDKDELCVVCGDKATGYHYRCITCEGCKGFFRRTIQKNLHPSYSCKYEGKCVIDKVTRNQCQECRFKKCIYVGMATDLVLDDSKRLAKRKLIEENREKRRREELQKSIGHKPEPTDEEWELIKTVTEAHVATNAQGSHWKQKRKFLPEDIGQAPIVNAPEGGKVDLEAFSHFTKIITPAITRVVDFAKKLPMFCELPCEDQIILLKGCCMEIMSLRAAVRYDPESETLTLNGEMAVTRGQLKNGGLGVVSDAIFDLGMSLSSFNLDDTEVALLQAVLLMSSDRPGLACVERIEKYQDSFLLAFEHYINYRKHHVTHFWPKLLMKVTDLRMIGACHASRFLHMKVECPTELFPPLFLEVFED
#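 Polarization signal, normalized between peptide-alone and full complex controls, measured compound effects on T3-liganded human TRb LBD (0.6 uM) binding 20 nM Texas Red SRC2 peptide after 5 hr.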
# JMJD2E inh = qHTS Assay for Inhibitors of Human Jumonji Domain Containing 2E (JMJD2E); Lysine-specific demethylase 4E (Homo sapiens), B2RXH2; Potency, µM (titrated, usually from 57.1 µM), for the others: top-dose activity change, negative = inhibition, most hits filed as inhibitors; JMJD2E catalytic domain, FDH-coupled NADH fluorescence (FDH is formaldehyde dehydrogenase); AID 2147, 2009; 230,000 compounds, 1.6% hits; active means well fitted inhibition curve with a large enough effect, not every such curve was filed as active; inconclusive means small, poorly fitted or top-dose-only effect, or another doubt; inactive means no such curve, though single readings can be large or run the other way;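 further: 0% = wells with enzyme and -100% = buffer wells without enzyme; nearly all actives have a fitted effect of over 50% in size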
# Tau ThT inhib = qHTS for Inhibitors of Tau Fibril Formation, Thioflavin T Binding | 270,000 compounds, 2.1% hits | Microtubule-associated protein tau (Homo sapiens), P10636 | recombinant tau K18 P301L, heparin-induced fibrillization, ThT fluorescence | Potency, µM (doses to about 57.4 µM), inactives show at the highest dose activity, negative = inhibition, actives largely listed as inhibitors; further: nearly all actives have a fitted effect of over 55% in size
#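 Fibril formation assay: tau K18 P301L at 15 uM with trace Alexa 594 label, heparin inducer 20 uM, pH 7 sodium acetate buffer, 37 C for 6 hr; endpoint ThT signal.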
# Tau fluor cs = Counterscreen qHTS for Inhibitors of Tau Fibril Formation, Fluorescence Polarization. Potency, µM (series often up to 57.7 µM), for the others: at the top dose activity change, negative = decrease. tau K18 P301L (four-repeat tau fragment) Alexa594 fluorescence, heparin fibrillization. 280,000 compounds, 0.93% hits; further: nearly all actives have a fitted effect of over 55% in size
#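 Human K18 P301L tau (15 uM unlabeled plus 0.24 uM Alexa 594-labeled, final) in 100 mM sodium acetate pH 7 was mixed with compound and 20 uM heparin and incubated 6 hr at 37 C.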
# TR SRC2 fluor cs = Total Fluorescence Counterscreen for Inhibitors of the Interaction of Thyroid Hormone Receptor and Steroid Receptor Coregulator 2; TRb/SRC2 Texas Red total fluorescence interference; Potency, µM (titrated, usually from 106 µM), for the others: at the top dose fluorescence change, negative = quenching; 280,000 compounds, 0.29% hits; active means well fitted curve in either direction with a large enough effect; inconclusive means small, poorly fitted or top-dose-only effect
#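 Human TRb ligand-binding domain at 0.6 uM with 20 nM Texas Red SRC2 peptide in Tris buffer containing 1 uM T3 and 5% DMSO, incubated with compound 5 h at ambient temperature. Total fluorescence (555/632 nm) calculated as parallel + 2 × perpendicular.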
# Numbers without * were called inactive; ? = inconclusive; · = no result shown; [ ] = another dose, or the depositor's remark. Unless noted, the call rests on the fitted dose curve; in most records, active means well fitted curve in the direction sought with a large enough effect; inconclusive means small, poorly fitted or top-dose-only effect, or another doubt; inactive means no such curve, though single readings can be large; an effect the other way counts as inactive or inconclusive. Unless noted, on the % scale 0 is the no-effect control and ±100 the full control effect; potency means the concentration at half of the fitted maximal effect.
SMILES,Tau FP inhib,TRb-SRC2 inh,JMJD2E inh,Tau ThT inhib,Tau fluor cs,TR SRC2 fluor cs
Cc1nnc(Sc2cc(NCCCO)c([N+](=O)[O-])c3nonc23)s1,-14%,2%,-3%,6.3µM*,?,-4%
COc1cccc(NC(=O)Nc2nnc(-c3ccccc3SCc3ccccc3)s2)c1,?,-12%,-9%,2%,?,0%
O=C(/C=C/c1ccncc1)c1ccc2c(c1)OCCO2,-4%,7%,5%,?,5%,-1%
COc1cccc(C2C3=C(Nc4[nH]n(-c5ccccc5)c(=O)c42)c2ccccc2C3=O)c1 (stereo unspecified),0%,4%,7%,5µM*,?,-17%
CCN(CC)c1ccc(/C=N/Nc2nc3ccccc3[nH]2)cc1,?,-9%,?,3.2µM*,7.9µM*[quencher],-4%
CCCCC1=CC2=CC(=O)C(C)(OC(=O)CC)C(=O)C2=CN1CCc1c[nH]c2ccccc12 (stereo unspecified),2%[11.6 µM],11%[11.2 µM],4%[11.4 µM],?,2%[11.6 µM],0%[11.2 µM]
CC(C)CC(NC(=O)C(COCc1ccccc1)NC(=O)OC(C)(C)C)C(=O)NN (stereo unspecified),9%,-6%,29%,-8%,1%,0%
CCCCCCN1C=CC=C/C1=C\C=C(C#N)C#N,?,-2%,-8%,16µM*,?,-3%
CC(C)/C=N/Nc1nc2c(c(=O)n(C)c(=O)n2C)n1C,?,-3%,6%,28µM*,?,-2%
O=C1c2ccc([N+](=O)[O-])cc2NC(c2ccco2)N1/N=C/c1ccco1 (stereo unspecified),10%,3%,-25%,13µM*,?,-2%
CC1/C=C/C=C/C=C/C=C/C=C/C=C/C=C/C(OC2OC(C)C(O)C(N)C2O)CC2O[C@@](O)(CC(O)CC(O)C(O)CCC(O)CC(O)CC(=O)OC(C)[C@H](C)C1O)CC(O)C2C(=O)O (stereo partly specified),4µM*,?,?,4µM*,?,18%
CC(C)Cc1nc2ccccc2[nH]1,0%,4%,-1%,-3%,4%,-4%
COc1ccc(C(=O)Nc2ccc(Cl)c(S(=O)(=O)Nc3ccccc3OC)c2)cc1,?,3%,3%,7%,?,10%
Oc1ccc(N2CCN(C(=S)NCCc3ccccc3)CC2)cc1,13%,-23%,-25%,14µM*,-27%,30%
CC(C)(C)OC(=O)[C@H](Cc1ccccc1)NC(=O)c1[nH]cnc1C(=O)Nc1ccc(Cl)cc1,13µM*,1%,-20%,15%,?,-2%
C/C(=N\NC(=O)c1cccc(N/N=C(\C)c2ccc([N+](=O)[O-])cc2)c1)c1ccc([N+](=O)[O-])cc1,7%,5%,4%,0.5µM*,?,1%
Cc1ccc(N=Cc2nc(-c3ccc(C)cc3)oc2O)cc1,-9%,-7%,-25%,?,-17%,0%
Nc1ccc2nc(-c3cc(Cl)c(N)c(Cl)c3)[nH]c2c1,14%,11%,6%,14µM*,?,-4%
Cn1c(=O)c(C#N)c(-c2ccc(F)cc2)c2cc(C(=O)c3cc(Cl)cc(Cl)c3O)cnc21,1%,3%,-13%,14µM*,-24%,-5%
Nc1nnnn1/N=C\c1ccc(Cl)c([N+](=O)[O-])c1,5%,-3%,1%,?,-13%,-4%
CS(=O)(=O)N(CCc1ccccc1)CC(=O)Nc1ccccc1,4%,8%,2%,5%,4%,-1%
Cc1ccccc1N1CCN(S(=O)(=O)N(C)C)CC1,10%,-5%,10%,0%,4%,-2%
C=CCN1CCc2c(cc(O)c(O)c2Cl)C(c2cccc(C)c2)C1 (stereo unspecified),10%,0%,14µM*,-17%,-21%,2%
C#CCNC(=O)C1=C[C@@H](c2ccc3c(c2)OCO3)[C@H](CCCO)[C@@H](OCC)O1,1%,2%,-23%,-8%,2%,-3%
Cc1cc(/C=C/c2ccc3cc(N(C)C)ccc3[n+]2C)c(C)n1-c1ccccc1,-13%,?,?,·,·,40µM*[fluorescent]
SMILES,Tau FP inhib,TRb-SRC2 inh,JMJD2E inh,Tau ThT inhib,Tau fluor cs,TR SRC2 fluor cs
COc1ccc(/C(O)=C2/C(=O)C(=O)N(CCN(C)C)C2c2cccnc2)cc1OC (stereo unspecified),-4%,-9%,?,0%,6%,-2%
CCN(CC)S(=O)(=O)c1ccc2[nH]cc(C(=O)NCCN3CCCCCC3)c(=O)c2c1,0%,-7%,?,-5%,-12%,-9%
Cc1ccc(NC(=O)c2ccc(F)c(S(=O)(=O)NCCc3ccccc3)c2)cc1F,25µM*,5%,·,10%,7.1µM*[quencher],-1%
COc1ccccc1Nc1nc(Cl)nc(Nc2ccccc2OC)n1,?,6%,?,-1%,-23%,0%
CC(=O)N1c2ccccc2C(CBr)=CC1(C)C,3%,-1%,-12%,-5%,0%,-4%
COC(=O)c1sccc1NC(=S)Nc1cc(C)ccc1OC,-12%,-1%,-14%,-8%,-14%,0%
C/C(=N\Nc1nc2ccccc2[nH]1)c1ccc2c(c1)OCO2,9%,0%,3%,?,?,-3%
CCC(=O)OCCNc1cc(Sc2nc3ccccc3[nH]2)c2nonc2c1[N+](=O)[O-],?,-5%,-5%,8.9µM*,?,3%
O=[N+]([O-])c1cc(CN2CCCC2)c2cccnc2c1O,-14%,-15%,20µM*,16µM*,-23%,-3%
Cc1cc(C)cc(N(C(C)C(=O)N2CCOCC2)S(C)(=O)=O)c1 (stereo unspecified),-7%,-3%,1%,-8%,-8%,2%
Cc1cccc(N=Cc2cc3c(cc2[N+](=O)[O-])OCO3)c1,?,?,?,10µM*,?,-6%
O=C(c1ccccc1Sc1c(Cl)cccc1[N+](=O)[O-])N1CCOCC1,-4%,-6%,0%,-6%,-3%,0%
CCOC(=O)c1ccc(NC(=S)NCCc2ccc(F)cc2)cc1,28µM*,7%,13%,6%,?,0%
Cc1nc(NC(=O)c2ccccc2)sc1-c1csc(Nc2ccc(C(=O)O)cc2)n1,14%,-3%,-27%,·,?,-5%
